Data on eight compounds can be found in PubChem BioAssay (Tox21).

Assay [1] is described as follows: qHTS assay to test for compound auto fluorescence at 535 nm (green) in HEK293 cells (AID 720680). Further: on the % scale 0 is the no-effect control and ±100 the full control effect. A general note: Quantitative high-throughput screening tests each substance at several concentrations.
Assay [2] in a line: qHTS assay to test for compound auto fluorescence at 460 nm (blue) in HEK293 cell free culture (AID 720681). Further: on the % scale 0 is the no-effect control and ±100 the full control effect. Put shortly:
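Blue fluorescence (Ex 405/Em 460 nm, triamterene-equivalent) was read immediately after pin transfer of compound or DMSO into medium (DMEM, 10% FBS) without cells.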

A short description of assay [3]: qHTS assay to test for compound auto fluorescence at 535 nm (green) in HEK293 cell free culture (AID 720682). Further: on the % scale 0 is the no-effect control and ±100 the full control effect. Put shortly: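 Green-channel intensity (Ex/Em 485/535 nm) was recorded from compound-treated wells containing only DMEM with 10% FBS. Fluorescein provided the equivalency standard.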
Assay [4] is described as follows: qHTS assay to test for compound auto fluorescence at 590 nm (red) in HEK293 cell free culture (AID 720683). Further: on the % scale 0 is the no-effect control and ±100 the full control effect. Put shortly:
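Red-channel autofluorescence of compounds in culture medium (DMEM, 10% FBS), no cells, measured at 540/590 nm. Rose Bengal sodium is the reference fluorophore for equivalence.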

Assay [5] in a line: qHTS assay to test for compound auto fluorescence at 590 nm (red) in HepG2 cell free culture (AID 720684). Further: on the % scale 0 is the no-effect control and ±100 the full control effect. Put shortly: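 Plate contents were MEM with 10% FBS plus test compound or DMSO, no cells. Fluorescence was recorded with 540 nm excitation and 590 nm emission.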
Assay [6] can be described thus: qHTS assay to test for compound auto fluorescence at 460 nm (blue) in HepG2 cell free culture (AID 720685). Further: on the % scale 0 is the no-effect control and ±100 the full control effect. Put shortly:
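Compound (23 nL) or DMSO pinned into cell-free MEM with 10% FBS; blue fluorescence read at 405/460 nm excitation/emission, expressed as auto-fluorescence equivalency to triamterene.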

The nature of assay [7]: qHTS assay to test for compound auto fluorescence at 535 nm (green) in HepG2 cell free culture (AID 720686). Further: on the % scale 0 is the no-effect control and ±100 the full control effect.
A short description of assay [8]: qHTS assay to test for compound auto fluorescence at 460 nm (blue) in HepG2 cells (AID 720687). Further: on the % scale 0 is the no-effect control and ±100 the full control effect. A digest of the protocol: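 Blue-channel autofluorescence (Ex/Em 405/460 nm, triamterene-equivalent) was measured after 1 hr compound exposure at 37 C, 5% CO2. Cells were HepG2, plated overnight at 37 C in MEM plus 10% FBS.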
The nature of assay [9]: qHTS assay to identify small molecule antagonists of the glucocorticoid receptor (GR) signaling pathway - cell viability counter screen (AID 720693). Further: on the % scale 0 is the no-effect control and ±100 the full control effect; nearly all actives have a fitted effect of over 55% in size.
Assay [10] in a line: qHTS assay for identifying genotoxic compounds that show differential cytotoxicity against isogenic chicken DT40 cell lines with known DNA damage response pathways - wild type cell line (AID 743012). Further: nearly all actives have a fitted effect of over 60% in size. Further: potency means the concentration at half of the fitted maximal effect. A digest of the protocol:
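First, wild type DT40 cells were plated at 300 per well and equilibrated about 0.5 h at 37 C/5% CO2. Next, compounds in DMSO were added and exposure lasted 40 h. Finally, CellTiter-Glo was added for 30 min at room temperature and luminescence recorded.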

A short description of assay [11]: qHTS assay for identifying genotoxic compounds that show differential cytotoxicity against isogenic chicken DT40 cell lines with known DNA damage response pathways - Rad54/Ku70 mutant cell line (AID 743015). Further: nearly all actives have a fitted effect of over 60% in size. Further: potency means the concentration at half of the fitted maximal effect.
Assay [12] can be described thus: qHTS assay to identify small molecule antagonists of the androgen receptor (AR) signaling pathway - cell viability counter screen (AID 743033; further: on the % scale 0 is the no-effect control and ±100 the full control effect; nearly all actives have a fitted effect of over 45% in size).
Assay [13] can be described thus: qHTS assay to identify small molecule antagonists of the thyroid receptor (TR) signaling pathway - cell viability counter screen (AID 743064). Further: on the % scale 0 is the no-effect control and ±100 the full control effect; nearly all actives have a fitted effect of over 50% in size. A digest of the protocol:
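In rat pituitary GH3.TRE-Luc reporter cells co-exposed to compound and 1 nM T3 for 23.5 h, cytotoxicity was assessed with CellTiter-Fluor in the same wells, read by fluorescence.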

The target in assay [14] is Glucocorticoid receptor (Homo sapiens) (UniProt P04150). Description: qHTS assay to identify small molecule agonists of the glucocorticoid receptor (GR) signaling pathway (AID 720691; active means well fitted activation curve with a large enough effect in the signal ratio in the repeat runs, not every such curve was filed as active; the % refers to the signal ratio; further: on the % scale 0 is the no-effect control and ±100 the full control effect). A digest of the protocol: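 qHTS in GR-bla HeLa cells: 4 h settling at 37 C/5% CO2, 18 h compound incubation at 37 C, 2 h LiveBLAzer B/G FRET substrate at room temperature, fluorescence intensity measured.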

A short description of assay [15]: qHTS assay for identifying genotoxic compounds that show differential cytotoxicity against isogenic chicken DT40 cell lines with known DNA damage response pathways - Rev3 mutant cell line (AID 743014). Further: nearly all actives have a fitted effect of over 55% in size. Further: potency means the concentration at half of the fitted maximal effect.
Assay [16] in a line: qHTS assay to identify small molecule antagonists of the androgen receptor (AR) signaling pathway using the MDA cell line - cell viability counter screen (AID 743041; further: on the % scale 0 is the no-effect control and ±100 the full control effect; nearly all actives have a fitted effect of over 45% in size). Put shortly: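 R1881-driven MDA-kb2 AR-luc cells, 3,000/well, were dosed with library compounds for 16 h; cell health came from CellTiter-Fluor fluorescence in the reporter wells.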
The target in assay [17] is Glucocorticoid receptor (Homo sapiens) (UniProt P04150). Put plainly: qHTS assay to identify small molecule antagonists of the glucocorticoid receptor (GR) signaling pathway (AID 720692; active means well fitted inhibition curve with a large enough effect in the signal ratio in the repeat runs, not every such curve was filed as active; the % refers to the signal ratio; further: potency means the concentration at half of the fitted maximal effect). Put shortly: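 Inhibition of glucocorticoid signalling is measured in HeLa cells with a GRE-controlled beta-lactamase reporter; cells are co-treated with compound and 5 nM dexamethasone (final) for 18 h before FRET substrate readout.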

The target in assay [18] is Androgen receptor (Homo sapiens) (UniProt P10275). Put plainly: qHTS assay to identify small molecule agonists of the androgen receptor (AR) signaling pathway using the MDA cell line (AID 743040; further: nearly all actives have a fitted effect of over 20% in size; further: potency means the concentration at half of the fitted maximal effect). A digest of the protocol:
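After a 5 h incubation at 37C and 0% CO2, MDA-kb2 reporter cells were dosed with compounds in DMSO and kept 16 h under the same conditions. Luciferase activity was then read as luminescence with ONE-Glo.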

Assay [19] shares this target. Description: qHTS assay to identify small molecule antagonists of the androgen receptor (AR) signaling pathway using the MDA cell line (AID 743042; further: on the % scale 0 is the no-effect control and ±100 the full control effect; nearly all actives have a fitted effect of over 55% in size). A digest of the protocol: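 Antagonist mode: compounds plus R1881 agonist added to MDA-kb2 AR-luc cells, incubated 16 h at 37C. Luciferase reporter luminescence quantified, with multiplexed CellTiter-Fluor readout for cell viability.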

Assay [20] shares this target. Put plainly: qHTS assay to identify small molecule agonists of the androgen receptor (AR) signaling pathway (AID 743036; active means well fitted activation curve with a large enough effect in the signal ratio in the repeat runs, with a control signal flat, not every such curve was filed as active; the % refers to the signal ratio; further: on the % scale 0 is the no-effect control and ±100 the full control effect). Put shortly:
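Cell-based FRET reporter assay: HEK293 line with a UAS-beta-lactamase construct, compounds added in DMSO, 16 h exposure at 37C, then 2 h substrate step at room temperature and fluorescence intensity read.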

The structures appear in SMILES notation. Values without a mark were called inactive. Inconclusive results are not listed. Calls of active or inactive are those of the source. Unless noted, the call rests on the fitted dose curve; in most records, active means well fitted curve in the direction sought with a large enough effect in the repeat runs; inconclusive means weak or mixed curves; inactive means no such curve, though single readings can be large; an effect the other way counts as inactive or inconclusive.

Sequence of Androgen receptor (Homo sapiens) (P10275 whole entry, looked up): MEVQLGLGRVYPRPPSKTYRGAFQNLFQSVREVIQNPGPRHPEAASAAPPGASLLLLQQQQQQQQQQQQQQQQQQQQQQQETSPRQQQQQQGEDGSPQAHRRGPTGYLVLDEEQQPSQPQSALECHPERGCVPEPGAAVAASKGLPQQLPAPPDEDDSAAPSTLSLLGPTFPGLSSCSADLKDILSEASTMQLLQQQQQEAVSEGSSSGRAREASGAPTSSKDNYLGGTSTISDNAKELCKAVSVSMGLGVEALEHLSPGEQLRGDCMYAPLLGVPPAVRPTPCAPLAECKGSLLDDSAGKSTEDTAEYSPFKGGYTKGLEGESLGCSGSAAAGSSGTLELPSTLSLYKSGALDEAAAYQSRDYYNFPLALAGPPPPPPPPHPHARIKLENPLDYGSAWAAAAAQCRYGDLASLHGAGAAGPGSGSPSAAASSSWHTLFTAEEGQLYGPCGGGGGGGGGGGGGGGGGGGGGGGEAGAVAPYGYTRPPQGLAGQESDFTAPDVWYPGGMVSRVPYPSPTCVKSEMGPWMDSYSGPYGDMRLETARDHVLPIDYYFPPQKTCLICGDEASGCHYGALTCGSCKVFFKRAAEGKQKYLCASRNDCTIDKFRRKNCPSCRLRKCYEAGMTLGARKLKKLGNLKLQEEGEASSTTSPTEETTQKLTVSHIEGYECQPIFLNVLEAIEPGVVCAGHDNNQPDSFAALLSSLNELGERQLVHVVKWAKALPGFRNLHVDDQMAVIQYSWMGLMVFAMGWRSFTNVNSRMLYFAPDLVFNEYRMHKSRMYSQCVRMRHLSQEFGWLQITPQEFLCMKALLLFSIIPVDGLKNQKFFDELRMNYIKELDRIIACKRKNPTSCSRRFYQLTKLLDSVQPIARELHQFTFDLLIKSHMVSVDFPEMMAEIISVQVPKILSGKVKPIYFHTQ
Sequence of Glucocorticoid receptor (Homo sapiens) (P04150 whole entry, looked up): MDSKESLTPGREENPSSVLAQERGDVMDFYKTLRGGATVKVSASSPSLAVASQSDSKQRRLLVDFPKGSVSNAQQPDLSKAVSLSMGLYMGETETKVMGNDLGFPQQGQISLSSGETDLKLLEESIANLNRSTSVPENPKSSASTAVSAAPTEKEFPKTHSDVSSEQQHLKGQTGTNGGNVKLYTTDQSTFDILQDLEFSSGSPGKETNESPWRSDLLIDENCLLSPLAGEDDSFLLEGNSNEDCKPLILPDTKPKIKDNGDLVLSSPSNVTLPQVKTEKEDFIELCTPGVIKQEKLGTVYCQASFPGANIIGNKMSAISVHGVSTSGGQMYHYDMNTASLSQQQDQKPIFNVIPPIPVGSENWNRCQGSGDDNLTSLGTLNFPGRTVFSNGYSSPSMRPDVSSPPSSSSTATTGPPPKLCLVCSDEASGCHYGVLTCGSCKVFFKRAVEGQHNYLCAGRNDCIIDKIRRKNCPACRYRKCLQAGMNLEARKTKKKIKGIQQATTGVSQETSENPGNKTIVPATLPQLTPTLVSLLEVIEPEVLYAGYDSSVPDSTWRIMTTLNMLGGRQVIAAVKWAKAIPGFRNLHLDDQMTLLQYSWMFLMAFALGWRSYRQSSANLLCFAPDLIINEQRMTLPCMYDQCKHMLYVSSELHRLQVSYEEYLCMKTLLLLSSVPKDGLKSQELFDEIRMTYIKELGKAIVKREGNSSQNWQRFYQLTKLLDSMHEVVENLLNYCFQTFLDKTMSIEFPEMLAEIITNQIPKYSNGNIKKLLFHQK

`CCCCCCCCCCCCCCCCBr`: the fluorescence, % of fluorescein in assay [1] was -0.0178% [at 18.6 µM]. Moreover, the fluorescence, % of fluorescent control was 0.102% [at 18.6 µM] in assay [2], 0.0252% [at 18.6 µM] in [4], -0.0045% [at 18.6 µM] in assay [6] and -0.0027% [at 18.6 µM] in assay [8]. For the same compound, the activity change in assay [3] is 0.0082% [at 18.6 µM]. In addition, the fluorescence, % of Rose Bengal in assay [5] is 0.119% [at 18.6 µM]. In assay [7], the fluorescence, % of fluorescein control was 0.0028% [at 18.6 µM]. Also, the Potency entry in assay [9], in assay [10], in assay [11], in [12] and in assay [13] was “inactive” throughout.
`CCCCCCCC/C=C\CCCCCCCC(=O)OC(CO)CO`: the outcome in assay [1], in [3], in assay [4], in assay [5] and in [7] was inactive. Moreover, the Potency result in assay [2], in [6], in [8], in [14], in assay [9] and in assay [10] was “inactive” throughout. Further, the Potency entry in assay [12] is “inactive”.
Consider `O=C(O)c1cccc(O)c1`, for which the compound was classed as inactive in [1], in assay [3], in assay [4], in [5] and in assay [7]. For the same compound, the Potency entry in assay [2], in assay [6], in assay [8], in assay [9], in [10] and in assay [15] was “inactive” throughout. Also, the Potency entry in assay [11], in assay [12], in assay [16] and in assay [13] was “inactive” each time.
Turning to `CC(COc1ccc(C(C)(C)C)cc1)OS(=O)OCCCl` (stereo not given), the compound was classed as inactive in assay [1], in assay [3], in assay [4], in assay [5] and in [7]. Moreover, the Potency entry in [2], in [6], in assay [8], in [9], in [10] and in assay [15] was “inactive” each time. Also, the Potency entry in assay [11], in [12], in assay [16] and in assay [13] was “inactive” throughout.
With `COCc1c(C(C)C)nc(C(C)C)c(/C=C/[C@@H](O)C[C@@H](O)CC(=O)O)c1-c1ccc(F)cc1`, the result in assay [1], in assay [3], in [4], in assay [5] and in [7] was inactive. Besides, the Potency result in [2], in assay [6], in [8], in [16], in assay [19] and in assay [13] was “inactive” in each case. Besides, the Potency was 3.38 µM (active) in [17]; 0.075 µM (active) in assay [10]; 0.0133 µM (active) in assay [15]; 0.298 µM (active) in [11]; 13.3 µM (active) in assay [18].
Turning to `O=C(O)c1cccnc1C(=O)O`, the outcome in assay [1], in [3], in assay [4], in assay [5] and in assay [7] was inactive. Besides, the Potency entry in [2], in assay [6], in assay [8], in assay [9], in [10] and in assay [11] was “inactive” each time. Moreover, the Potency entry in assay [12], in assay [16] and in assay [13] was “inactive” in each case.
Consider `CC(=O)Oc1ccc(C(=C2CCCCC2)c2ccc(OC(C)=O)cc2)cc1`, for which the compound was called inactive in assay [1], in assay [3], in assay [4], in assay [5] and in [7]. The Potency result in assay [2], in assay [6], in [8], in assay [9], in assay [10] and in assay [11] was “inactive” each time. Also, the Potency entry in assay [12] and in assay [16] was “inactive” each time.
As to `CNC(=O)N(c1ccccc1)c1ccccc1`, the call in assay [1], in [3], in [4], in assay [5] and in [7] was inactive. Also, the Potency result in [2], in [6], in assay [8], in assay [9], in [10] and in assay [11] was “inactive” throughout. Also, the Potency entry in assay [12], in [20], in assay [18], in assay [16], in [19] and in assay [13] was “inactive” in each case.
